Assay outcomes deposited in PubChem BioAssay by several laboratories.
The list is not random: actives were taken first. Their share in the collection is about 2%.
Granule exo inh – LAMP-1 surface exposure blockers, TALL-104 cells – cell-based, flow cytometry, MLPCN library, primary screen. TALL-104 LAMP-1 surface exposure; cells stimulated with thapsigargin and PMA. inhibition, % at 10 µM. actives 0.66% (n = 360,000);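 active means inhibition above about 55%, limit read from the data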
TLR4-MyD88 BLA – inhibitors of TLR4-MyD88 association in cells, primary screen, cell-based, HeLa CL3-4, BLA complementation, FRET ratio; HeLa CL3-4 TLR4/MyD88 BLA complementation; inhibition, % at 8.4 µM; actives 0.18% (n = 200,000); AID 861, 2007; in the data active means inhibition above about 25%;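 further: 0% = vehicle and 100% = reference inhibitor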
ABHD5 PLIN5 PPI – ABHD5-PLIN5 interaction inhibitors, primary screen, cell lysate, split luciferase complementation, luminescence. Split G. princeps luciferase complementation, 4 h. actives 0.78% (n = 360,000). inhibition, % at 4 µM. Perilipin-5 (Homo sapiens) + 1-acylglycerol-3-phosphate O-acyltransferase ABHD5 (Homo …;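 active means inhibition above the mean inhibition across every tested compound plus 3 SD, cut at about 22% in these data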;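 further: 0% = DMSO only wells and the 100% control is not disclosed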
TLR9-MyD88 inh – inhibitors of TLR9-MyD88 association in cells, primary screen, cell-based, CHO, BLA complementation, fluorescence; Toll-like receptor 9 (Homo sapiens) + Myeloid differentiation primary response protein …; CCF4 FRET ratio; inhibition, % at 4.98 µM; actives 0.21% (n = 340,000); AID 504734, 2011;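 active means inhibition above the mean over all tested compounds plus 3 SD, cut at about 21% in these data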;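 further: 0% = DMSO only wells and 100% = clavulanate BLA inhibitor control wells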
NOD2-RIPK2 inh – NOD2-RIPK2 binding disruptors in cells, primary screen, fluorescence, CHO cells, BLA complementation; CCF4 ratio; inhibition, % at 4.98 µM; actives 0.38% (n = 360,000); in the data active means inhibition above about 21%;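 further: 0% = vehicle only and 100% = reference blocker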
Target sequence (O43353 whole entry, looked up): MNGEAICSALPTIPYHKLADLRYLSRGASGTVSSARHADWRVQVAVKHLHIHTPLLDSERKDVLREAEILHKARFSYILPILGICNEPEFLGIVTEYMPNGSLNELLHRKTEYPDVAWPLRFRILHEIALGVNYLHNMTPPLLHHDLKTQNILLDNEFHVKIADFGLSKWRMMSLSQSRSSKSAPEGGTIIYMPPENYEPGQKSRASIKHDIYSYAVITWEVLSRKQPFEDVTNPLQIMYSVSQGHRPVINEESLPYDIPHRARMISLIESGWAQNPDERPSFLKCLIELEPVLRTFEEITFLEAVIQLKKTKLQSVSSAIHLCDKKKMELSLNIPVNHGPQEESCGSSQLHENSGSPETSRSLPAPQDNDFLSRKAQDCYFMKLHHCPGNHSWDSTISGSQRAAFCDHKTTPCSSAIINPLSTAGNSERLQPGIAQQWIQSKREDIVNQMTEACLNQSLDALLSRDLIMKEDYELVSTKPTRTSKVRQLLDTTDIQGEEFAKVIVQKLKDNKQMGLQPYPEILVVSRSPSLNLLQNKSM
B2AR ag – beta2AR agonists driving receptor internalization, primary screen, cell-based, FAP fluorogen, flow cytometry; Am2.2-beta2AR cells; Beta-2 adrenergic receptor (Homo sapiens), P07550; actives 0.43% (n = 340,000); response, % (no concentration beside the values);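 active means response above a set limit, near 3 SD of response in nonfluorescent compounds, cut at about 42% in these data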
ABHD5 PLIN5 conf – ABHD5-PLIN5 interaction inhibitors, confirmation, biochemical, luminescence. shares compounds with ABHD5 PLIN5 PPI. inhibition, % at 4 µM. actives 67% (n = 2,200); in the data active means inhibition above about 23%;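 further: 0% = DMSO vehicle wells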
HNF4 split-luc – HNF4 dimerization inhibitors, counter-screen for ABHD5-PLIN5 interaction inhibitor project, biochemical, split-luciferase complementation, luminescence. actives 77% (n = 2,200). shares compounds with ABHD5 PLIN5 PPI. inhibition, % at 4 µM. AID 651674, 2012;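 active means mean inhibition across replicate wells exceeding the computed hit threshold, cut at about 13% in these data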;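 further: light from luciferase halves that rejoin when HNF4 fusion proteins dimerize; 0% = DMSO only wells and the 100% control is not given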
Numbers without * were called inactive; . = no result shown.

SMILES | Granule exo inh | TLR4-MyD88 BLA | ABHD5 PLIN5 PPI | TLR9-MyD88 inh | NOD2-RIPK2 inh | B2AR ag | ABHD5 PLIN5 conf | HNF4 split-luc
COc1cccc(/C=C/C(=O)c2cccc([N+](=O)[O-])c2)c1 | 0 | -2 | 64* | 1 | -7 | 94* | 97* | 97*
Cc1cc2nc(NC(=O)C3(C)CCCN(C(C)C)C3)[nH]c2cc1C (configuration not stated) | 0 | . | 2 | . | -6 | . | . | .
COC(=O)c1c(-c2ccc(N(C)C)cc2)oc2c1C(OC)CCC2 (configuration not stated) | -1 | . | -2 | . | -1 | . | . | .
O=C(/C=C/c1ccc(OCc2ccccc2)c(OCc2ccccc2)c1)c1cccnc1 | 0 | 16 | 26* | 0 | 2 | 4 | 87* | 78*
N#CC(C#N)=NNc1ccc2cn[nH]c2c1 | 15 | . | 48* | . | -7 | . | 55* | 58*
C#CCN(C[C@@H]1[C@@H](OC(=O)NCC2CCCCC2)[C@@H](OC(=O)NCC2CCCCC2)Cn2c(=O)ccc(=O)n21)S(=O)(=O)c1ccc(C)cc1 | -4 | . | 42* | 7 | 6 | . | 57* | 18*
COc1ccc(NC(=O)C(c2ccccc2F)n2c(=O)c(-c3ccco3)nc3ccccc32)cc1 (configuration not stated) | -5 | . | 10 | . | 0 | . | . | .
CCCCC[C@H](O)/C=C/C1C(=O)C=C[C@H]1C/C=C\CCCC(=O)OC (some centres not stated) | 8 | . | 36* | 2 | 5 | 9 | 45* | 61*
COc1cc(/C=C/C(=O)c2ccc(F)cc2)cc(OC)c1OC | 0 | -15 | 38* | 3 | 6 | 3 | 68* | 53*
O=C(NC1CCCCC1)C(c1ccc(C(F)(F)F)cc1)n1c(=O)c(-c2ccco2)nc2ccccc21 (configuration not stated) | 2 | . | 85* | . | -14 | . | 90* | 13*
COc1cc(/C=C/C(=O)N2C(=O)c3cccc(N)c3C2=O)cc(OC)c1OC | 3 | 5 | 3 | 0 | 2 | 37 | . | .
CC1=C(C(=O)N2CCOCC2)CC(CC(=O)NCCN2CCOCC2)C(=O)N1Cc1ccccc1 (configuration not stated) | -4 | . | 13 | 11 | -9 | . | . | .
O=C(O)c1ccc2c(c1)C(=O)N(c1cccc(C(=O)/C=C/c3ccccc3)c1)C2=O | 3 | -9 | 46* | -3 | 9 | -2 | 97* | 91*
OC(c1cccc(Cl)c1)c1nc(-c2ccoc2)cs1 (configuration not stated) | 12 | . | 27* | . | -2 | . | 47* | 43*
O=C(NCc1ccccn1)c1ccccc1OCc1ccccc1Cl | -2 | . | 3 | -4 | -14 | . | . | .
Oc1ccc(Nc2nc(-c3ccccc3)nc3ccccc23)cc1 | 3 | . | 12 | -10 | -4 | 9 | . | .
CCOc1cc(/C=C2\CCC/C(=C\c3cc(Cl)c(O)c(OCC)c3)C2=O)cc(Cl)c1O | 82* | -8 | 55* | 7 | 8 | -20 | 68* | 48*
COc1ccc(NC(=O)C(c2ccc(OC)cc2)n2c(=O)c(-c3ccco3)nc3ccccc32)cc1 (configuration not stated) | -10 | . | 42* | . | -15 | . | 39* | 5
Cc1ccccc1NC(=O)C(=Cc1ccc(C(=O)O)cc1)C(=O)Nc1ccccc1C | 15 | -3 | 27* | -2 | 3 | 15 | 65* | 45*
C#CCN(C[C@@H]1[C@@H](OC(=O)NC2CC2)[C@@H](OC(=O)NC2CC2)Cn2c(=O)n(CCCCCC)c(=O)n21)S(=O)(=O)c1ccc(C)cc1 | 0 | . | -3 | 0 | 8 | . | . | .
